Hits are enriched below; roughly 12% of the tested compounds scored in any of these assays.
TDP1 inh: TDP1 (human) enzyme inhibition | Q9NUW8 | Potency, µM (top dose mostly 130 µM), without a hit: top-dose activity change, negative = inhibition, hits mostly inhibitors | actives 0.28% (n = 350,000) | recombinant TDP1, AlphaScreen DNA substrate cleavage; note: % is set by controls: 0 for no effect and ±100 for the full control effect; nearly all actives have a fitted effect of over 40% in size
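AlphaScreen read-out: signal falls as enzyme removes the 3' tyrosine-FITC from a 5'-biotinylated DNA oligo (15 nM, 5 min, RT). Enzyme was E. coli-made recombinant Tdp1 at 1 nM, exposed to compound for 15 min beforehand; beads 10 ug/ml, 10 min.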
JMJD2A Tudor inh: inhibitors of human JMJD2A Tudor domain; actives 4.4% (n = 390,000); Potency, µM (highest dose often 114 µM), for inactives: at the top dose activity change, negative = inhibition, hits mostly inhibitors; O75164; AlphaScreen JMJD2A-Tudor / H3K4me3 peptide binding; AID 504339; note: % is set by controls: 0 for no effect and ±100 for the full control effect; nearly all actives have a fitted effect of over 50% in size
HP1b binding inh: HP1-beta chromodomain-methylated histone interaction inhibition | AlphaScreen HP1-beta / biotin-H3K9me3 peptide binding | Potency, µM (top dose mostly 114 µM), inactives show at the top dose activity change, negative = inhibition, hits mostly inhibitors | actives 0.56% (n = 390,000); note: nearly all actives have a fitted effect of over 70% in size
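Compound inhibition of the preformed complex between 50 nM HP1-beta and 50 nM biotinylated H3K9me3 peptide was read by AlphaScreen. Buffer was PBS pH 7.4 with 0.01% Tween-20. Incubations ran 30 min at room temperature, with 10 ug/mL donor/acceptor beads.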
G9a inh: inhibitors of human histone lysine methyltransferase G9a | Potency, µM (titrated, usually from 102 µM), for inactives: top-dose activity, negative = inhibition, usual class: inhibitors | actives 8.8% (n = 350,000) | G9a H3K9 monomethylation, AlphaScreen, 2 h; note: % is set by controls: 0 for no effect and ±100 for the full control effect; nearly all actives have a fitted effect of over 75% in size
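Compounds were preincubated with 20 nM G9a for 15 min, after which biotinylated H3K9 peptide (500 nM) and SAM (20 uM) started a 2 h room-temperature reaction. Monomethylated product was quantified by antibody-based AlphaScreen chemiluminescence.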
Sfp inh: Sfp phosphopantetheinyl transferase inhibition | Biochemical Sfp PPTase activity, qHTS | Potency, µM, for inactives: largest response in the series, negative = inhibition, actives largely listed as inhibitors | actives 3.5% (n = 310,000) | AID 1490;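 note: the enzyme is Sfp with the accession as filed and its product quenches rhodamine fluorescence; 0% = enzyme reaction without inhibitor and -100% = no enzyme wells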
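Step 1, compound plus 15 nM Sfp-PPTase, 15 min, room temperature. Step 2, add rhodamine-CoA (5 uM) and BHQ-2-YbbR (12.5 uM). Step 3, read 525/598 nm fluorescence at 0 and 30 min.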
BAZ2B inh: inhibitors of human BAZ2B bromodomain. AlphaScreen BAZ2B-H3K14Ac peptide displacement. Q9UIF8. Potency, µM (top dose mostly 114 µM), for inactives: at the highest dose activity change, negative = inhibition, usual class: inhibitors. AID 504333. actives 4.4% (n = 360,000); note: % is set by controls: 0 for no effect and ±100 for the full control effect; nearly all actives have a fitted effect of over 60% in size
Target sequence (Q9UIF8 whole entry, looked up): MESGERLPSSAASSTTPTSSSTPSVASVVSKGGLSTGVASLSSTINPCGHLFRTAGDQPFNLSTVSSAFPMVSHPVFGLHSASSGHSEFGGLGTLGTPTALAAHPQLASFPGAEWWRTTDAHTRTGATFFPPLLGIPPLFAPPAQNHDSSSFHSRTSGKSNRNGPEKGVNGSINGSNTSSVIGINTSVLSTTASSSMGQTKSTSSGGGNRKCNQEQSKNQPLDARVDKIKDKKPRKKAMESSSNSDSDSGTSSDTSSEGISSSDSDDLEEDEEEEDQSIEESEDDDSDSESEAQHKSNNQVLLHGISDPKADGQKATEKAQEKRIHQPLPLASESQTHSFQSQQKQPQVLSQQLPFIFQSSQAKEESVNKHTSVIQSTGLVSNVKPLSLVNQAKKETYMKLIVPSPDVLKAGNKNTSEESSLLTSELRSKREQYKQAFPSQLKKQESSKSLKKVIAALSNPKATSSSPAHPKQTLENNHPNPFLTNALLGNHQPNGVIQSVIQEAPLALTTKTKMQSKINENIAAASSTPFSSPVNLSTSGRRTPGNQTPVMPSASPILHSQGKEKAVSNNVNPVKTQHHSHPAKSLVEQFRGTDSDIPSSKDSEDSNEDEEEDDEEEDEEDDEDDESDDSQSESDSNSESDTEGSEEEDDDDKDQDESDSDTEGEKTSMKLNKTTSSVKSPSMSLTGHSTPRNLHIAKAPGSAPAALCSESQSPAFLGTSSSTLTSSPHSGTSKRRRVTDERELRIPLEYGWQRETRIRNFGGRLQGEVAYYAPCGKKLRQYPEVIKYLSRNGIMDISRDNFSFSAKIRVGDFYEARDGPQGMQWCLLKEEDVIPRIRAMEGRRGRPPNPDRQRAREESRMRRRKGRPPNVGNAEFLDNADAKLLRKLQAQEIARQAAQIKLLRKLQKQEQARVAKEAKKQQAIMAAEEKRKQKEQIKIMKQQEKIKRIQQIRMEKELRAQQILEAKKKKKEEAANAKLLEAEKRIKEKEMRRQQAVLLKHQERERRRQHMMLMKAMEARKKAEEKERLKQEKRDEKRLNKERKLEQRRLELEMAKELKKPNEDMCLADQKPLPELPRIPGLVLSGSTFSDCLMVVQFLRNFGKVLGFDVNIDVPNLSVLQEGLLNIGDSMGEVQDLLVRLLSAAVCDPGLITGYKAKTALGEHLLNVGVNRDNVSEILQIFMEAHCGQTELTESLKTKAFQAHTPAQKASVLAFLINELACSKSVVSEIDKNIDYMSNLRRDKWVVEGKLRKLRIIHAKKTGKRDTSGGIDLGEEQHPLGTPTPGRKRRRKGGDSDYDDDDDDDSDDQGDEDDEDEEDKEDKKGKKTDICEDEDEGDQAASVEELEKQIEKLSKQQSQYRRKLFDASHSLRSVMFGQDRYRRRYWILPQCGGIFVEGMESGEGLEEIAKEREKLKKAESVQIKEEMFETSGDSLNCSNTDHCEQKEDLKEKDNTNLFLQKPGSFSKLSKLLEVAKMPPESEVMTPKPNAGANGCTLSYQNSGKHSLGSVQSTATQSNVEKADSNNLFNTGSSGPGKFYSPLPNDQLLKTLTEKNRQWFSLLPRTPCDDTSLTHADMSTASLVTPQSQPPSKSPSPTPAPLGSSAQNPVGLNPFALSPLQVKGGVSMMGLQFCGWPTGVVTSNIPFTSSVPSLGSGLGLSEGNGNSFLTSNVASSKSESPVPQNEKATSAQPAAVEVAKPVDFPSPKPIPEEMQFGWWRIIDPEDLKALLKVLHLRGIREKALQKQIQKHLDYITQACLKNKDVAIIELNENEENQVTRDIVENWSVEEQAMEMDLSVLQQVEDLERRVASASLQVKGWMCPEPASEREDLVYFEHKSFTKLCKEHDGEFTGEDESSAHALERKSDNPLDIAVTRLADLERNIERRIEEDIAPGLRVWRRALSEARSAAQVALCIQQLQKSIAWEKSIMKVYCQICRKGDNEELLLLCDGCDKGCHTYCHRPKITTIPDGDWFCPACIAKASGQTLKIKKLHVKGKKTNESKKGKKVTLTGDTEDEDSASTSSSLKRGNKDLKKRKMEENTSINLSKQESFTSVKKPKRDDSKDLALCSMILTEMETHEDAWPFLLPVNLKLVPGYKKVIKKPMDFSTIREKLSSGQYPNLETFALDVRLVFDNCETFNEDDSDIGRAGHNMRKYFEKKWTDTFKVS
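Inhibition is scored as reduced AlphaScreen emission. The BAZ2B/b-H3(5-23)K14Ac complex (50 nM each) in PBS pH 7.4, 0.01% Tween-20 meets compound (up to 110 uM) for 30 min at RT before bead addition.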
Starred values were filed as active, the others as inactive; ? = inconclusive; / = not tested or not shown; ! = not confirmed by another sample; [ ] = remark or other dose. Calls come from the whole dose curve; as a rule, active = well fitted curve in the direction sought with a large enough effect; inconclusive = small, poorly fitted or top-dose-only effect, or another doubt; inactive = no such curve, though single readings can be large; an effect the other way counts as inactive or inconclusive. Potency is the fitted concentration of half-maximal effect.

SMILES | TDP1 inh | JMJD2A Tudor inh | HP1b binding inh | G9a inh | Sfp inh | BAZ2B inh
N#Cc1c(-n2cccc2)cccc1-n1cccc1 | 5.2% | ? | -35.1% | ? | 15.1% | 50.1µM*
C[n+]1cc2c3c(ccc2c2ccc4cc5c(cc4c21)OCO5)OCO3 | 13.7% | 89.1µM* | -17.7% | 1.89µM* | 8.91µM*! | /
CC1CCCN(c2ncnc3c2cnn3-c2ccc(F)cc2)C1 (centres undefined) | 2.6% | 51.7% | 51.7% | 20.4%[59 µM] | / | 75.8%
C=CCOc1ccccc1CNc1cccc(F)c1 | 2.7% | 18.6% | 104.4% | 95.1%[59 µM] | 5.3% | 74.8%
COc1ccc(C2NN=C(c3ccc(C)cc3)S2)cc1 (centres undefined) | / | -12.0% | 18.4% | 31.6µM* | 8.9% | 10.6%
CC(=O)C(C(C)=O)c1c(Cl)c(O)c(O)c2c(C(=O)c3ccccc3)coc12 | 5.1% | 63.1µM* | ? | ? | 6.31µM* | 44.7µM*
Nc1cc(Cl)nnc1Cl | ? | -10.3% | 24.0% | ? | 18.2% | -1.1%
CSc1cnn(-c2ccccc2)c(=O)c1SC | -6.2% | -7.7% | 9.2% | -69.0% | 79.4µM* | -0.2%
CCc1ccc(CN(C)C(=O)c2cc(COc3cc(C)c(Cl)c(C)c3)on2)nc1 | -4.3% | 29.2% | 85.6% | 178.6% | 8.4% | 0.8%
Brc1cccc(-c2nnc3sc(CNCc4ccco4)cn23)c1 | 3.7% | -29.1% | 20.6% | 44.7µM* | 7.5% | -21.3%
CC(=O)Nc1ccc(NC2=C(Cl)C(=O)c3ccccc3C2=O)cc1 | -2.7% | -9.8% | 13.8% | -89.9% | -3.6% | -4.7%
O=C(CCS(=O)(=O)c1ccccc1)N(CCCN1CCOCC1)c1nc2ccccc2s1 | 5.6% | -4.1% | 54.9% | 39.8µM* | / | -17.0%
CCc1ccc(N=C2NC(=O)CS2)cc1 | / | -1.4% | 21.3% | 14.5%[0.501 µM] | 14.9% | -5.3%
CC(C)(C)OC(=O)N1CCCC(C(=O)Nc2cccc(C(=O)N3CCCC3)c2)C1 (centres undefined) | 1.1% | -2.9% | 54.3% | / | / | /
O=C(NC(=S)Nc1ccccc1F)C1CCCCC1 | 0.6% | / | / | 12.9% | -2.7% | 2.8%
CC(=O)OCCCNc1cc(Sc2ccc(Cl)cc2)c2nonc2c1[N+](=O)[O-] | -1.4% | -19.3% | 4.7% | ? | 50.1µM* | -19.4%
COc1ccc(-n2c(O)c(/C=N/NS(=O)(=O)c3ccc(C)c([N+](=O)[O-])c3)c3ccccc3c2=O)cc1OC | 5.5% | 39.8µM* | ? | 1.4%[12.7 µM] | 11.8% | 50.1µM*
C=CCOc1cccc(C2/C(=C(\O)c3ccc4c(c3)OCCO4)C(=O)C(=O)N2CCN2CCOCC2)c1 (centres undefined) | 3.3% | -22.9% | 48.1% | 39.8µM* | 14.3% | ?
CC(/C=C/c1ccccc1F)=N\NC(=O)c1ccc(Cl)cc1 | 4.9% | 22.4µM* | -17.9% | 15.3%[0.501 µM] | -10.7% | -2.9%
CCCCSc1nc2sc3c(c2c(=O)n1-c1ccc(OC)cc1)CCN(C)C3 | / | ? | 1.2% | ? | -8.5% | -26.7%
Clc1ccccc1C1Nc2cccc3cccc(c23)N1 | / | ? | ? | / | -28.8% | 70.8µM*
CN(Cc1ccccc1)C(=O)c1ccc(NC(=O)Cc2cccc(NC(=O)C3CCCN(C(=O)C4CCC4)C3)c2)cc1 (centres undefined) | 0.8% | -24.3% | 44.3% | -9.5%[2.33 µM] | / | 5.8%
O=C(Cn1ccc2cc(S(=O)(=O)N3CCCC3)ccc21)NCc1ccco1 | -0.5% | 79.4µM* | -17.7% | ? | 4.6% | -10.7%[57.1 µM]
Cc1ccc(Cl)cc1NC(=O)c1cc2c(=O)n3cccc(C)c3nc2n1C | 2.6% | 3.0% | 46.8% | 8.9%[59 µM] | / | 3.2%
Clc1cccc(C2Nc3cccc4cccc(c34)N2)c1Cl | / | 50.1µM* | ? | 23.8%[0.501 µM] | 0.0% | 39.8µM*
SMILES | TDP1 inh | JMJD2A Tudor inh | HP1b binding inh | G9a inh | Sfp inh | BAZ2B inh
O=C(c1ccc([N+](=O)[O-])s1)N1CCN(c2ccccn2)CC1 | 5.5%[0.0935 µM] | ? | -34.1% | 27.0% | 6.0% | -8.4%
CCOC(=O)c1c(NC(=O)C(C)Sc2cn(CCNC(=O)c3ccc(OC)cc3)c3ccccc23)sc2c1CCC2 (centres undefined) | 1.9% | -29.9% | -0.6% | ? | / | ?
COc1ccc2ccccc2c1/C=N/NC(=S)NCCN1CCOCC1 | 5.0% | ? | -22.8% | ? | 2.7% | -35.1%
CC(=O)c1cccc(NC(=O)CCc2nnc3ccc(NCc4ccco4)nn23)c1 | 25.1µM* | 21.8% | 49.7% | 13.2% | 4.6% | ?
CC(C)c1ccc(NC(=S)Nc2ccc3cn[nH]c3c2)cc1 | 1.8% | -30.8% | -0.3% | 79.4µM* | 10.0% | ?
COc1ccc(-c2[nH]nc3nc(-c4cc(Br)ccc4OC)cc(C(=O)O)c23)cc1 | -9.1% | -17.4% | 28.8% | -7.0%[59 µM] | / | -27.8%
CN(C)C1(CNC(=O)COc2cccc(Cl)c2)CCCCC1 | 5.7% | -26.5% | 28.0% | 2.3%[59 µM] | / | -13.3%
O=c1[nH]c2ccccc2nc1Cc1ccc([N+](=O)[O-])cc1 | 7.4% | -4.5% | 29.0% | 50.1µM* | 8.8% | -1.4%
CCOc1ccc(Br)cc1CNc1ccc2c(c1)OCCO2 | 11.0% | 28.2µM* | 50.1µM* | -137.9%[59 µM] | 0.4% | 25.1µM*
O=C(c1ccc(N2CCOCC2)c([N+](=O)[O-])c1)N1CCCC(C(F)(F)F)C1 (centres undefined) | / | -14.5% | 6.2% | 12.4%[59 µM] | / | 4.3%
O=C(O)c1ccc(COc2ccccc2/C=C2\NC(=O)N(Cc3ccccc3)C2=O)cc1 | 4.7% | 25.1µM* | ? | ? | 9.4% | -28.3%
Clc1ccc(CSCCc2ccncc2)cc1 | 7.5% | -1.0% | 27.3% | -49.1%[59 µM] | -18.9% | -10.8%
Cc1ccccc1C(=O)NC(=S)Nc1cccc(NC(=O)C(C)C)c1 | -3.7% | ? | 20.3% | 8.91µM* | 3.9% | -11.5%
CCOC(=O)C(C)NC(=O)c1c(C)oc2ncn(CC(C)C)c(=O)c12 (centres undefined) | 1.1% | -9.7% | 7.4% | -7.0%[59 µM] | / | 6.4%[57.1 µM]
COc1cc(/C=C2/NC(=O)N(Cc3ccccc3F)C2=O)cc(OC)c1O | 0.0% | -20.3% | 33.4% | 35.5µM* | -13.8% | 1.0%
Cn1ncc([N+](=O)[O-])c1C(=O)N1CCCCCC1 | 1.6% | -23.1% | 15.2% | / | 8.6% | -5.7%
COCCN(C(=O)COC(=O)c1ccc(C)s1)c1c(N)n(Cc2ccccc2)c(=O)[nH]c1=O | -4.1% | -5.4% | 21.7% | -3.3% | / | 13.0%
Clc1cc(Br)ccc1OCCCn1ccnc1 | 0.0% | 22.4µM* | ? | ? | -13.3% | 50.1µM*

From PubChem BioAssay
